Out of some 59,000 compounds screened, about 60 (0.1%) were called active. No rule for the calls is given here. The list comes from a sample in which actives are over-represented; it also holds similar structures and randomly drawn compounds.
Experiment: qHTS Assay for Spectroscopic Profiling in A488 Spectral Region
Conditions: compound autofluorescence; max dye equivalency: Compound Type: qHTS ECL - SigmaAldrich, active compounds read high unless noted; outcome: dye equivalency, Compound Type: qHTS ECL - MLSMR unless noted
Source text: NIH Molecular Libraries Screening Centers Network [MLSCN]
NIH Chemical Genomics Center [NCGC]
Occasionally, the artifactual effect may originate from the compounds own spectral or other biophysical properties which generally tend to track its assay concentration. Pre-screening/profiling the library with respect to the compounds spectral properties should help one exclude false positives early on. While the most informative fluorescent profiling data set is obtained by performing a full excitation and emission scan of each well by using a monochromator-based plate reader, such an approach is practical only on a very limited scale as scanning each well requires long time. An alternative approach, applied here, is to perform plate reader scans using selected excitation and emission wavelength pairs to generate a multidimensional relational database that correlates compound concentration and the respective relative fluorescence intensity at a given wavelength set. A standard curve of Alexa 488 (A488) present on each plate as six-point concentration series, was used to compute a normalized fluorescence response, termed dye-equivalent concentration, for each compound at each concentration.
NCGC Assay Protocol Summary:
100 mM Tris buffer, pH 8.0
The wells in columns 1 through 4 of a Kalypsys polypropylene 1536-well compound plate were filled with standard solutions of fluorophore corresponding to the spectral region of interest. Solutions of A488 were placed in the following wells: Y1, Z1: 3 mM, Y2, Z2: 300 uM, Y3, Z3: 30 uM, Y4, Z4: zero (DMSO), AA1, AB1: 3 uM, AA2, AB2: 900 nM, AA3, AB3: 300 nM, AA4, AB4: zero (DMSO).
Six uL of buffer were dispensed to 1536-well Greiner black plates. Compounds and dye standards (23 nL) were transferred via Kalypsys PinTool. The plates were incubated for 15 min at room temperature, and then read on ViewLux (Perkin-Elmer) High-throughput CCD imager using 480 nm and 540 nm excitation and emission filter set.
Keywords: NIH Roadmap, MLSCN, MLI, MLSMR, qHTS, NCGC, A488, A-488, Fluorescent Profiling.

outcome, inactive:
COC(=O)Cc1c(C)c2ccc(OCC(=O)NCc3ccc4c(c3)OCO4)cc2oc1=O inactive [dye equivalency, Compound Type: qHTS ECL - DPISMR]
CCC(=O)Nc1cccc(NC(=O)CSc2nnc(-c3ccc(NS(C)(=O)=O)cc3)n2C)c1
CS(=O)(=O)c1ccc2nc(NC(=O)CN3CCCCCC3)sc2c1
Cn1c(CC(=O)Nc2ccccc2)nnc1SCC(=O)c1ccccc1 inactive [dye equivalency, Compound Type: qHTS ECL - DPISMR]
CCc1nnc(NC(=O)CSc2nnc(COc3ccc(C#N)cc3)n2-c2ccccc2)s1
O=C(NC1CCCCC1)N1CCc2[nH]c3ccccc3c2C1 inactive [dye equivalency, Compound Type: qHTS ECL - DPISMR]
c1cncc(-c2nc(N3CCNCC3)c3ccccc3n2)c1 inactive [dye equivalency, Compound Type: qHTS ECL - Pharmacopeia]
O=C(Nc1nn(Cc2ccccc2F)cc1Br)c1cccs1 inactive [dye equivalency, Compound Type: qHTS ECL - DPISMR]
COCCn1c(=O)c(-c2ccccc2)nc2cnc(N3CCOCC3)nc21 inactive [dye equivalency, Compound Type: qHTS ECL - Pharmacopeia]
CN(C)c1ccc(CNC23CN4CN(CN(C4)C2)C3)cc1 inactive [dye equivalency, Compound Type: qHTS ECL - DPISMR]
CCOc1ccc(NC(=O)Nc2ccc(N(C)C(C)=O)cc2)cc1 inactive [dye equivalency, Compound Type: qHTS ECL - DPISMR]
COc1ccc(NC(=O)N2CC3(CCN(C(C)=O)CC3)C2)cc1 inactive [dye equivalency, Compound Type: qHTS ECL - Pharmacopeia]
COc1ccc(C(=O)N2CCC[C@@]3(CCN(C(=O)NC(C)C)C3)C2)cc1 inactive [dye equivalency, Compound Type: qHTS ECL - Pharmacopeia]
Cc1cccc(N)c1SC1CCCCC1O (stereo unspecified)
CCOC(=O)Nc1ccccc1N1C(=O)c2ccccc2C1=O
Cc1ccc(Oc2nc3ccccc3n3c(C)nnc23)cc1 inactive [dye equivalency, Compound Type: qHTS ECL - DPISMR]
O=c1c(CCc2ccccc2)nc2cnc(N3CCNCC3)nc2n1Cc1cccs1 inactive [dye equivalency, Compound Type: qHTS ECL - Pharmacopeia]
O=C(Cn1c(-c2ccccn2)nc2ccccc21)NCCN1CCOCC1 inactive [dye equivalency, Compound Type: qHTS ECL - DPISMR]
Cc1ccc(C(=O)NC2CC(C)(C)NC(C)(C)C2)c(C)c1
CCC(C)(C)NC(=O)C(c1cccn1C)N(Cc1ccc(C)cc1)C(=O)Cn1nnc2ccccc21 (stereo unspecified)
O=c1c(-c2cc(F)cc(F)c2)nc2cnc(Oc3ccccc3)nc2n1C[C@H]1CCCO1 inactive [dye equivalency, Compound Type: qHTS ECL - Pharmacopeia]
CN1CCc2[nH]nc(-c3n[nH]c4c3CN(C)CC4)c2C1 inactive [dye equivalency, Compound Type: qHTS ECL - NCI]
CC1(c2ccccc2Cl)NC(=O)N(CC(=O)NC(=O)NCc2ccco2)C1=O (stereo unspecified)
COC(=O)[C@H](Cc1ccccc1)NC(=O)Nc1ccc(S(N)(=O)=O)cc1 inactive [dye equivalency, Compound Type: qHTS ECL - DPISMR]
CN(C)c1ccc(-c2nc(NCCN3CCOCC3)c3ccccc3n2)cc1 inactive [dye equivalency, Compound Type: qHTS ECL - Pharmacopeia]
CCOC(=O)c1c(N)c(C#N)nn1-c1ccccc1C(=O)OC inactive [dye equivalency, Compound Type: qHTS ECL - DPISMR]
COc1ccc(OC)c2c(N)c(C#N)c(C(F)(F)C(F)(F)F)nc12
O=C(O)C1CCCN1S(=O)(=O)c1ccc2c(c1)CCC2 (stereo unspecified)
O=C(N1CCOCC1)N1CCOCC1
N#Cc1cccc(-c2nc3cnc(N4CCNCC4)nc3n(C3CC3)c2=O)c1 inactive [dye equivalency, Compound Type: qHTS ECL - Pharmacopeia]
COc1ccc(-c2nc3cnc(OC)nc3n(Cc3ccc(F)cc3)c2=O)cc1 inactive [dye equivalency, Compound Type: qHTS ECL - Pharmacopeia]
CC1(C)CC(=O)C2=C(C1)NCN(CCCN1CCOCC1)C2 inactive [dye equivalency, Compound Type: qHTS ECL - DPISMR]
N#Cc1ccc(CN2CCCC3(CCN(C(=O)c4ccco4)CC3)C2)cc1 inactive [dye equivalency, Compound Type: qHTS ECL - Pharmacopeia]
Cc1cc(C(F)(F)F)n2ncc(-c3ccccc3)c2n1 inactive [dye equivalency, Compound Type: qHTS ECL - DPISMR]
CC(C)C1N=C2c3ccccc3N=C(SCC(=O)c3ccc(O)c(O)c3)N2C1=O (stereo unspecified) inactive [dye equivalency, Compound Type: qHTS ECL - DPISMR]
CCNC(=O)CN(c1ccc(C)cc1)S(=O)(=O)c1ccc(SC)cc1
O=C(Oc1ccc2c(c1)CN(Cc1ccccc1)CO2)c1ccccc1 inactive [dye equivalency, Compound Type: qHTS ECL - NCI]
CCCc1cc(=O)[nH]c(SCc2ccc(C#N)cc2)n1 inactive [dye equivalency, Compound Type: qHTS ECL - DPISMR]
CC[C@@H]1Cc2cc(O)ccc2C2=C1c1ccc(O)cc1C[C@H]2CC inactive [dye equivalency, Compound Type: qHTS ECL - SigmaAldrich]
CCNc1ncc2nc(CCc3ccccc3)c(=O)n(-c3ccc(OC)cc3)c2n1 inactive [dye equivalency, Compound Type: qHTS ECL - Pharmacopeia]
COCCn1c(=O)c(-c2cc(F)cc(F)c2)nc2cncnc21 inactive [dye equivalency, Compound Type: qHTS ECL - Pharmacopeia]

— PubChem BioAssay AID591 (National Center for Advancing Translational Sciences (NCATS), 2007)
